The results in this text go back to PubChem BioAssay.

Experiment [1] is described as follows: rapamycin-like changes in RPL19A-GFP expression – cell-based, S. cerevisiae, multiplex flow cytometry, primary screen (AID 1862; in the data active = percent of DMSO control GFP below about 86%;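 also: lower values mimic rapamycin by blocking the RPL19A rise seen in DMSO cells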). The note with it: S. cerevisiae RPL19A-GFP strain, flow cytometry fluorescence, 3 h; at 10 µM; stronger effect = lower value.
Experiment [2] can be described thus: TOR pathway GLN3 branch reporter MEP2-GFP changes – S. cerevisiae, multiplex flow cytometry, primary screen (AID 1867;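 active = GFP response, as percent of the DMSO control, above the screen-wide mean plus 3 SD, about 139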;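 also: median GFP channel fluorescence of barcode-gated MEP2-GFP cells measured by flow cytometry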). The following applies: S. cerevisiae MEP2-GFP strain, 3 h, at 10 µM, stronger effect = higher value, 100% means same as DMSO wells.
Experiment [3] in a line: TOR pathway RTG branch CIT2 reporter changes – S. cerevisiae, GFP fusion, multiplex flow cytometry, primary screen (AID 1870).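 Also: barcoded CIT2-GFP strain pooled with four other GFP strains with rapamycin as positive control; median GFP fluorescence per well over plate mean of DMSO wells so 100% = DMSO.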 The note with it: S. cerevisiae CIT2-GFP expression, 3 h, at 10 µM, stronger effect = higher value. In general terms: In flow cytometry, cells or beads pass a laser one at a time.
Experiment [4] in a line: TOR pathway LAP4-GFP level changes – S. cerevisiae, multiplex flow cytometry, primary screen (AID 1873;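 active = GFP signal, as percent of the solvent control, above the screen mean plus 3 SD, about 149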). The note with it: S. cerevisiae LAP4-GFP expression, 3 h, at 10 µM, stronger effect = higher value.
The nature of experiment [5]: yeast AGP1-GFP level changes, GLN3 branch – cell-based, multiplex flow cytometry, S. cerevisiae, primary screen (AID 1887;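 active = GFP signal above the screen-wide mean plus 3 SD, that is over about 124.5% of the solvent control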;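 also: AGP1-GFP fusion strain of S. cerevisiae within a five-strain barcoded multiplex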). The note with it: 3 h, at 10 µM, stronger effect = higher value.
The nature of experiment [6]: reduced mouse 2C T cell binding to pMHC/ICAM-1 vesicles – MLPCN validation set, flow cytometry, LFA-1/ICAM-1 modulator project, pilot screen (AID 2523;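 active = response below a set limit, under 55% cells CD8-positive and vesicle-bound, and CD8 cells' 90th-percentile brightness under 279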;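 as to vesicle binding response: mean PE anti-B7-1 fluorescence of CD8+ cells relative to row control; 100% = QL9-loaded vesicles with DMSO vehicle in the same plate row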). The following applies: 2C mouse CD8+ T cells, at 7 µM, stronger effect = lower value; double positive events: measured here: CD8+/vesicle+ event percentage.
In experiment [7] the target is Integrin beta-1 (Homo sapiens) + Integrin alpha-4 (Homo sapiens) (UniProt P13612+P05556). The experiment is described as follows: alpha4beta1 integrin LIBS antibody binding reduction – U937 cells, HUTS-21 mAb, flow cytometry, validation set, VLA-4 allosteric modulator project, pilot screen (AID 2674;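 active = inhibition above 50%, about 3 SD of the validation set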;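 also: antibody binding induced by the VLA-4 ligand LDV present at three times its Kd; 0% = LDV ligand with antibody and no compound and 100% = antibody without LDV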). The note with it: HUTS-21 LIBS mAb binding, at 6.7 µM, stronger effect = higher value, binding induced by LDV ligand.

Experiment [8] is described as follows: calorie-restriction mimetic ROS inhibitors, yeast – validation compound set, pilot screen (AID 2706;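 active = superoxide response below 65% of plate, a cut near 3 SD across the whole screen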;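 also: yeast exposed to compound for one week at 30 degrees C before staining; 100% = mean of all compound wells on the same plate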). The following applies: S. cerevisiae aging, superoxide DHE fluorescence; at 10 µM; stronger effect = lower value.
Experiment [9] concerns the target Beta-adrenergic receptor kinase 1 (Homo sapiens) (UniProt P25098). Put plainly: GRK2 binders displacing RNA aptamer, biochemical, validation, human GRK2, bead flow cytometry (AID 488806;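 active = aptamer binding inhibition above 30%, about 3 SD of noise from non-fluorescent compounds; inactive = inhibition at or below 30%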). The following applies: bead-bound GRK2, FAM-aptamer displacement, at 10 µM, stronger effect = higher value.
The target of experiment [10] is Beta-2 adrenergic receptor (Homo sapiens) (UniProt P07550). The experiment is described as follows: agonist-induced loss of surface beta2AR – cell-based, FAP fluorogen, flow cytometry, validation set, pilot screen (AID 504459;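 active = percent response above 42, roughly 3 SD of non-fluorescent test compounds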;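 also: agonist-driven loss of surface beta2AR via internalization measured by FAP dye flow cytometry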). The following applies: Am2.2-beta2AR cells, at 10 µM, stronger effect = higher value.
Experiment [11] addresses AP-2 complex subunit beta (Homo sapiens) (UniProt P63010). The experiment is described as follows: beta-arrestin/AP2 interaction blockers – biochemical, validation set, GST-AP2 beads, flow cytometry, pilot screen (AID 504541;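 active = inhibition above 54%, about 3 SD of non-fluorescent compounds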;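 also: AP2 carries R879A mutation and is captured from E. coli lysate; bead-bound FITC arrestin peptide fluorescence measuring arrestin peptide binding to AP2; 0% = DMSO wells and 100% = excess unlabeled arrestin peptide control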). The note with it: FITC arrestin peptide, at 10 µM, stronger effect = higher value, AP2 beta2 appendage fragment, R879A mutant.
Experiment [12] can be described thus: cytosolic pH regulators acting via V-ATPase – S. cerevisiae, pHLuorin, HTS validation (AID 504600; in the data active = response above about 15%;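 also: plate controls were DMSO for no effect and reference compound for full effect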). The following applies: V-ATPase proton transport, at 10 µM, stronger effect = higher value.
For experiment [13], the system named is anti-desmoglein-3 scFv antibody binding to human DSG3. The experiment is described as follows: blockers of pathogenic pemphigus antibody–desmoglein-3 binding – biochemical, validation compound set, bead-based, flow cytometry, pilot screen (AID 588368;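 active = binding below the plate cutoff, the plate median minus 3 SD, with a reading above zero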;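 also: signal is the median channel fluorescence of bead-bound GFP antibody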). The following applies: Protein G beads, DSG3-Fc, scFv-GFP binding, at 10 µM, stronger effect = lower value.
Experiment [14] in a line: Nile Red efflux blockade in pump-expressing yeast – validation compound set, multiplex, phenotypic, pilot screen (AID 588506;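 active = efflux inhibition above 0.42, the validation set average plus 4 SD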;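 also: Nile Red retained in cells so higher fluorescence means more efflux inhibition; 0 = negative control wells and 1 = enniatin B 25 µM full block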). The following applies: S. cerevisiae pump-expressing triplex, Nile Red efflux flow cytometry; at 10 µM; stronger effect = higher value; the pumps come from Candida albicans.
The target in experiment [15] is ATP-binding cassette sub-family B member 6 (Homo sapiens) (UniProt Q9NP58). Put plainly: blockers of ABCB6-driven porphyrin uptake – K562-ABCB6 cells, flow cytometry, validation set, pilot screen (AID 588550;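 active = inhibition above the screen-wide mean plus 3 SD, about 51%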;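 also: 0% = DMSO wells and 100% = benzethonium chloride 70 µM positive control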). The note with it: K562-ABCB6 porphyrin accumulation, 1 h, at 10 µM, stronger effect = higher value.
Experiment [16] is described as follows: AML differentiation inducers, ER-HoxA9 marrow cells – cell-based, GFP/MAC1 double positive, flow cytometry, validation set, primary screen (AID 588685;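 active = differentiation response of at least 50%, scaled between solvent and reference control, from cells with both markers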;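 also: compound exposure lasts four days before antibody staining and flow analysis; 0% = DMSO wells and 100% = 5 µM fulvestrant positive control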). The note with it: stronger effect = higher value, normalized: vehicle 0, fulvestrant 100.

Inconclusive results are not listed. Active and inactive are the calls of the source.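 The calls were made as follows, unless noted: active = percent response above a set limit, the screen-wide mean plus 3 SD (cut at about 130% in these data); inactive = the rest.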

Chain of Integrin beta-1 (Homo sapiens) + Integrin alpha-4 (Homo sapiens) (P05556 whole entry, looked up): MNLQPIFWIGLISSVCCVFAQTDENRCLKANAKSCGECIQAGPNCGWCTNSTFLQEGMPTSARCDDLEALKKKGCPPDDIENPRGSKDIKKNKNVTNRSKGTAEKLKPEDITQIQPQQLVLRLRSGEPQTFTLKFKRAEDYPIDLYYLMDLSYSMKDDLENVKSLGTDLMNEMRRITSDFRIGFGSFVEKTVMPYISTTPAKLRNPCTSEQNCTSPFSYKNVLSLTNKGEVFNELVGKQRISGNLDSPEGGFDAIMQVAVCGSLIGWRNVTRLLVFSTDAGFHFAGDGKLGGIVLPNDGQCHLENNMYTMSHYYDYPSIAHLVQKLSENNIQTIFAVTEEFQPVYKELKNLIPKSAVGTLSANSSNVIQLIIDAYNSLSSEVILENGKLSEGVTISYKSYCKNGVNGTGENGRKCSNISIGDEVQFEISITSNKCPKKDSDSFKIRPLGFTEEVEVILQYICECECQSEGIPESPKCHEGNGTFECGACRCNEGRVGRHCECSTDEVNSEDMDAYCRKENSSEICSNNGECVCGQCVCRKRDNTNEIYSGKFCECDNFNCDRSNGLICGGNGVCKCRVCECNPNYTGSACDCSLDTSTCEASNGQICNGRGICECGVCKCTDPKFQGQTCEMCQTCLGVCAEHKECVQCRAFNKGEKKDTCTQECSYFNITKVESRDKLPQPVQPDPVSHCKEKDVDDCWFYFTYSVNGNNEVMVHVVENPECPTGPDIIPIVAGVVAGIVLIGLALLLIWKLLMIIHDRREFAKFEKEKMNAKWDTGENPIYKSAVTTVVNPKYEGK
Chain of Integrin beta-1 (Homo sapiens) + Integrin alpha-4 (Homo sapiens) (P13612 whole entry, looked up): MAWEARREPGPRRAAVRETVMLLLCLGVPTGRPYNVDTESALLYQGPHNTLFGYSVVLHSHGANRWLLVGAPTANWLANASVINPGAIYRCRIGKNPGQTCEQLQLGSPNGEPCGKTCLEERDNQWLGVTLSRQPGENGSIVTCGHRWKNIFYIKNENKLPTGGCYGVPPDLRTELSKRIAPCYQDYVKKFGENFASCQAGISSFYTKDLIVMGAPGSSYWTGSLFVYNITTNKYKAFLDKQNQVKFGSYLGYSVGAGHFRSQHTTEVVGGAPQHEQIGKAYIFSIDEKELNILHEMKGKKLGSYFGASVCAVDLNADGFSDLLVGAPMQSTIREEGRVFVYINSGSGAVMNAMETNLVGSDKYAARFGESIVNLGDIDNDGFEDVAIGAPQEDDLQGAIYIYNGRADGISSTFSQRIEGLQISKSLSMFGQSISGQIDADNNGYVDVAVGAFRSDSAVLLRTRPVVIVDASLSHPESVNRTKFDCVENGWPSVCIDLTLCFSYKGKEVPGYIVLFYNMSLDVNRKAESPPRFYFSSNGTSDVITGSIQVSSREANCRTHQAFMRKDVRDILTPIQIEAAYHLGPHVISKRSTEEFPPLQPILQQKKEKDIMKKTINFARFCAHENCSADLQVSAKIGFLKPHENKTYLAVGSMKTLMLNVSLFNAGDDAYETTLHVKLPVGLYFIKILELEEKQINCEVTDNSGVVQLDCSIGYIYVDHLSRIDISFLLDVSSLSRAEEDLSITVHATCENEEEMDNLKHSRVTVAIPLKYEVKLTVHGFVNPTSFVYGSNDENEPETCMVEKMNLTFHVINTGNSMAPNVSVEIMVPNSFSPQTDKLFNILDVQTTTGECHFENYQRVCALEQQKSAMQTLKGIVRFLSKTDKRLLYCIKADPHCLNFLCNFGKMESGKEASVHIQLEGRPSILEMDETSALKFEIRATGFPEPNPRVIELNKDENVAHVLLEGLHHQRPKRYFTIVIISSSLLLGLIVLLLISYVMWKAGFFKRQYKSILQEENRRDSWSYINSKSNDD
Chain of ATP-binding cassette sub-family B member 6 (Homo sapiens) (Q9NP58 whole entry, looked up): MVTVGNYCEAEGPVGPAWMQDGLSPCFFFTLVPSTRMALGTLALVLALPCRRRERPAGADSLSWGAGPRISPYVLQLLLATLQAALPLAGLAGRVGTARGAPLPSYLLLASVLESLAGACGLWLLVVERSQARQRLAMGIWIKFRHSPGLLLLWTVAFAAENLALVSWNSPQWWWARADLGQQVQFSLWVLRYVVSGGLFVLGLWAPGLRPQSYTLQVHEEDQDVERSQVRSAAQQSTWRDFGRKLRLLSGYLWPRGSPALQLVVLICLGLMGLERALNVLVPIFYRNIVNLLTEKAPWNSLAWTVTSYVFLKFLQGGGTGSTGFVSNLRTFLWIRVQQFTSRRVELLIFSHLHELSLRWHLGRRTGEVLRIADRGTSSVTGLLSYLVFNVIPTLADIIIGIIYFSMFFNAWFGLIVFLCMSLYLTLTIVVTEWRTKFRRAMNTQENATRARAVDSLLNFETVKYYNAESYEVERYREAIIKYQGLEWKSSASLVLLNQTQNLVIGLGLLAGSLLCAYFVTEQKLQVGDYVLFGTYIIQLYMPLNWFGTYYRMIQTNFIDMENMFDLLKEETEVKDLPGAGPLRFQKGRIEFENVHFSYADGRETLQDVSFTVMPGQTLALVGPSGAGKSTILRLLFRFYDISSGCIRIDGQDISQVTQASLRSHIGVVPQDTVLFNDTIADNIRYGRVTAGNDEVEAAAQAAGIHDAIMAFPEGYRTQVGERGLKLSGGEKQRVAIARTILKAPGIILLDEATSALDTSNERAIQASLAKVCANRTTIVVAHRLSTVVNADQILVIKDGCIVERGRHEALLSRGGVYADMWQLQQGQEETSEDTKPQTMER
Chain of Beta-adrenergic receptor kinase 1 (Homo sapiens) (P25098 whole entry, looked up): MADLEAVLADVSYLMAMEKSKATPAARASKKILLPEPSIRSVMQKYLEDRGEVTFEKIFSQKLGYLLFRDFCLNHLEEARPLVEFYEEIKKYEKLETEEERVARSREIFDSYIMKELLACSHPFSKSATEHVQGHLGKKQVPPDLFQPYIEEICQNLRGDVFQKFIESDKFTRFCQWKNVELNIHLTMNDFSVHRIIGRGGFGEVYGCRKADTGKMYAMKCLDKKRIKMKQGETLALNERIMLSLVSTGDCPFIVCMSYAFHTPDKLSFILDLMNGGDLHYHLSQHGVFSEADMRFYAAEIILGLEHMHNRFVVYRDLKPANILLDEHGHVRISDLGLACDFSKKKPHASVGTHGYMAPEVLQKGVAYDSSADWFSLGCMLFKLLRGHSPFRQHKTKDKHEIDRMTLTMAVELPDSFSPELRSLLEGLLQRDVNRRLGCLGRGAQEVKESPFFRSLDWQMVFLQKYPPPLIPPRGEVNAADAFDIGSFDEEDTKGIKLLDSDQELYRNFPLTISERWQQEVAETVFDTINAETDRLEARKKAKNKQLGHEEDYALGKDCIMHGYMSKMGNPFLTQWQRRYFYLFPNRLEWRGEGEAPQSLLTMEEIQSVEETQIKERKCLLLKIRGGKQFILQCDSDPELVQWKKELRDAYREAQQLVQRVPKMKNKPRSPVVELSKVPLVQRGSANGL
Chain of AP-2 complex subunit beta (Homo sapiens) (P63010 whole entry, looked up, the tested form may be a part, one chain of several): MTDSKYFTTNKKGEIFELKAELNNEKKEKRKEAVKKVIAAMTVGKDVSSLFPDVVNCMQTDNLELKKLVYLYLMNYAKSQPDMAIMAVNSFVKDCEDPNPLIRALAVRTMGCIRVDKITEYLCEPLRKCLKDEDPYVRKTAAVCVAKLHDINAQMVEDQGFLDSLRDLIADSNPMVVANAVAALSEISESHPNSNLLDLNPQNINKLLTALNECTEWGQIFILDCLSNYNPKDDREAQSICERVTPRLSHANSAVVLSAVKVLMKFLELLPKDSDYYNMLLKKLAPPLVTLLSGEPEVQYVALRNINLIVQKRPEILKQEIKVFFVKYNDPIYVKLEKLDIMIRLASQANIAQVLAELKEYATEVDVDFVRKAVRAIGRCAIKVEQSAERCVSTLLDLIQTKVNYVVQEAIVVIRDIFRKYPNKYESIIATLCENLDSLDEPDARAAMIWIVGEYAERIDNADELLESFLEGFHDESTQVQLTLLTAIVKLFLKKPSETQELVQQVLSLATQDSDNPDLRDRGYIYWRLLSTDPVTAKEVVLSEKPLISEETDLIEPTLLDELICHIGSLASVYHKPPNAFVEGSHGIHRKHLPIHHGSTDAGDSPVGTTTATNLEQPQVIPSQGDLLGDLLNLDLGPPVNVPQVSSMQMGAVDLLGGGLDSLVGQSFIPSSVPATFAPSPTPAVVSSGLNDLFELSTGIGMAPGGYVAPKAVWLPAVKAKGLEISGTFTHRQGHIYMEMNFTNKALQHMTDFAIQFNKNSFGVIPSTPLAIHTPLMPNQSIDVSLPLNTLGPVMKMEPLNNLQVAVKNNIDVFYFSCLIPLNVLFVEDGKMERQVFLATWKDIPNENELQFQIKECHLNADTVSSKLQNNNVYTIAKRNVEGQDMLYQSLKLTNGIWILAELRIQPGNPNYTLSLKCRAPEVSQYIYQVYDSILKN
Chain of Beta-2 adrenergic receptor (Homo sapiens) (P07550 whole entry, looked up): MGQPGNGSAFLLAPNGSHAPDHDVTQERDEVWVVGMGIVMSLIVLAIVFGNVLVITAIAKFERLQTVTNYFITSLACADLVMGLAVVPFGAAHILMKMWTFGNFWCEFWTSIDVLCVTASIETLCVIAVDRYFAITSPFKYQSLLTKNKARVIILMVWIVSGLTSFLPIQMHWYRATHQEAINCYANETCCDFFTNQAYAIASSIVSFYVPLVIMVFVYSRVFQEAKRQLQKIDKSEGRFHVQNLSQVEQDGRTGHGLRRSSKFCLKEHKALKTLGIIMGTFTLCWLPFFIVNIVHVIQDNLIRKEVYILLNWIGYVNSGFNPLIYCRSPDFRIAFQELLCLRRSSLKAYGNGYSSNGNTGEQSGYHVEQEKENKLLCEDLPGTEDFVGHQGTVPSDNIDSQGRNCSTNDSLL

In the case of `CC1(CC(=O)Nc2ccccc2)NC(=S)N(c2ccccc2)N1` (stereo not given), in [1], the percent of DMSO control GFP is 106% (inactive). The GFP response vs DMSO in [2] was 111% (inactive); in [4] it was 134% (inactive). For the same molecule, the percent response of DMSO control in [3] was 90.1% (inactive). The GFP response, % of DMSO in experiment [5] is 104% (inactive). Also, the double positive events in experiment [6] was 49.5%. For the same molecule, the vesicle binding response in [6] is 9640% (inactive). Moreover, the values for the inhibition in [7], in [11] and in experiment [15] were -0.43% (inactive), -4.29% (inactive) and 6% (inactive), respectively. The superoxide response (% of plate) in experiment [8] is 109% (inactive). Besides, in experiment [9], the aptamer binding inhibition was 5% (inactive). Besides, the response in experiment [10] was -7.2% (inactive); in experiment [12] it was -0.03% (inactive). The binding (% of control) in [13] is 99.1% (inactive). The efflux inhibition (fraction of control) in experiment [14] is -0.13 (inactive). In experiment [16], the differentiation response was -18.4% (inactive).

Regarding `CN(C)CCC=C1c2ccccc2CCc2ccccc21`, the percent of DMSO control GFP in experiment [1] was 93.9% (inactive). Also, the GFP response vs DMSO in experiment [2] was 105% (inactive); in experiment [4], 113% (inactive). The percent response of DMSO control in experiment [3] was 93.9% (inactive). In [5], the GFP response, % of DMSO is 95.4% (inactive). In experiment [6], this molecule had a double positive events of 60.1%. Moreover, in experiment [6], the vesicle binding response is 227% (inactive). The inhibition – broadly, the change of the read-out against control, counted positive when it falls – in [7] is 6.4% (inactive); in experiment [11], -8.77% (inactive); in experiment [15], 6% (inactive). Further, the superoxide response (% of plate) in [8] was 101% (inactive). The aptamer binding inhibition in experiment [9] was 2% (inactive). Moreover, the response is -0.14% (inactive) in experiment [10] and 6.98% (inactive) in [12]. In addition, in experiment [13], the binding (% of control) is 101% (inactive). For the same molecule, in experiment [14], the efflux inhibition (fraction of control) was -0.17 (inactive). In [16], the differentiation response is -24.8% (inactive).

For `NS(=O)(=O)c1cc2c(cc1Cl)NC(C(Cl)Cl)NS2(=O)=O` (stereo not given), the percent of DMSO control GFP in experiment [1] was 100% (inactive). In addition, the figures for the GFP response vs DMSO in [2] and in [4] were 101% (inactive) and 108% (inactive), respectively. Besides, the percent response of DMSO control in experiment [3] was 102% (inactive). Further, the GFP response, % of DMSO in experiment [5] is 112% (inactive). The molecule also yielded a double positive events in experiment [6] of 63%. Moreover, the vesicle binding response in experiment [6] is 132% (inactive). For the same molecule, the inhibition in [7] was 2.29% (inactive); in [11], -6.64% (inactive); in experiment [15], 4% (inactive). For the same molecule, the superoxide response (% of plate) in experiment [8] is 92.7% (inactive). Also, the aptamer binding inhibition in experiment [9] was 4% (inactive). Also, the response in experiment [10] was 23.7% (inactive); in experiment [12] it was 2.72% (inactive). Besides, in experiment [13], the binding (% of control) was 104% (inactive). Moreover, the efflux inhibition (fraction of control) in experiment [14] was 0.21 (inactive). Also, in experiment [16], the differentiation response was -9.91% (inactive).

For `CC1(C)CC(=O)C(C2=NC(C)(C)Cc3ccccc32)=C(O)C1`, the percent of DMSO control GFP in experiment [1] was 103% (inactive). Also, the GFP response vs DMSO in experiment [2] is 100% (inactive); in experiment [4], 92.7% (inactive). In addition, in experiment [3], the percent response of DMSO control is 108% (inactive). Moreover, in experiment [5], the GFP response, % of DMSO is 101% (inactive). This molecule came in with a double positive events in experiment [6] of 59.3%. Also, the vesicle binding response in experiment [6] is 48.2% (inactive). In addition, the figures for the inhibition in experiment [7], in experiment [11] and in experiment [15] were -2.53% (inactive), 17.9% (inactive) and 13% (inactive), respectively. Further, in [8], the superoxide response (% of plate) is 103% (inactive). Also, the aptamer binding inhibition in [9] is 4% (inactive). Also, the response was -9.99% (inactive) in experiment [10] and 1.49% (inactive) in experiment [12]. Besides, the binding (% of control) in experiment [13] is 91.7% (inactive). For the same molecule, the efflux inhibition (fraction of control) in [14] was 0.14 (inactive). Also, the differentiation response in experiment [16] was -4.64% (inactive).

As to `O=C(/C=C/c1ccc2c(c1)OCO2)NCc1ccc(F)cc1`, the percent of DMSO control GFP in experiment [1] is 101% (inactive). Moreover, the GFP response vs DMSO is 106% (inactive) in experiment [2] and 108% (inactive) in [4]. The percent response of DMSO control in experiment [3] is 95.4% (inactive). Besides, the GFP response, % of DMSO in [5] is 99.7% (inactive). Moreover, the double positive events in experiment [6] is 60.1%. For the same molecule, the vesicle binding response in experiment [6] was 130% (inactive). The inhibition in [7] is -3.57% (inactive); in [11] it was 55.2% (active); in experiment [15], 2% (inactive). In addition, the superoxide response (% of plate) in [8] was 108% (inactive). In addition, the aptamer binding inhibition in experiment [9] is 2% (inactive). The response in [10] is -3.87% (inactive); in [12], -3% (inactive). Also, the binding (% of control) in experiment [13] is 98.4% (inactive). Also, the efflux inhibition (fraction of control) in experiment [14] was 0.08 (inactive). In [16], the differentiation response was 15.9% (inactive).
